# Test results from PubChem BioAssay (EPA / NIEHS).
# “And” between values parts separate entries of the source, which are not always exact repeats. Identical values can stand only once. Results filed as inconclusive are left out. Some structures have more than one record in an assay (separate samples or runs), and their calls can disagree. The source made the active and inactive calls. The calls were made as follows, unless noted: active = hit-call score of the fitted dose curve at least 0.9, where 1 is the maximum; inactive = score below 0.9.
# Assays:
# [1] = read-out: Interleukin-8 (IL8), CXCL8 (gene 3576); assay: BSK_3C_IL8: BioMAP Diversity Plus: 3C Assay for Interleukin-8 (IL8) Biomarker Activity (AID 2283020); conditions: primary human endothelial cells (HUVEC); actives raise or lower the signal
# Method in brief: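 Human vascular endothelial cells (umbilical vein) in the 3C system; IL-8 level detected by ELISA at 24 h post-dose, with DMSO as baseline.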
# [2] = read-out: Monokine induced gamma interferon (MIG), CXCL9 (gene 4283); assay: BSK_3C_MIG: BioMAP Diversity Plus: 3C Assay for Monokine induced gamma interferon (MIG) Biomarker Activity (AID 2283021); conditions: primary human endothelial cells (HUVEC); actives raise or lower the signal;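 as to AC50: MIG protein level measured by immunoassay in the treated endothelial cultures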
# Method in brief: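 After 24 h of treatment, human umbilical vein endothelial cultures (3C system) had their MIG biomarker level determined by ELISA, with DMSO serving as negative control.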
# [3] = molecular target: human Vitamin D Receptor (VDR), VDR (gene 7421) (UniProt P11473); assay: ATG_VDR_TRANS: Attagene TRANS-FACTORIAL HepG2 Assay for human Vitamin D Receptor (VDR) (AID 2283022; active = hit-call score of the fitted dose curve at least 0.9, where 1 is the maximum)
# Method in brief: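 Fluorescence of labelled reporter cDNA fragments, resolved by capillary electrophoresis, gives mRNA induction after 24 h treatment of HepG2 cells carrying transfected Gal4-fusion reporter units. Activity is fitted in the positive direction with DMSO as baseline.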
# [4] = BSK_3C_SRB: Viability Assessment in the BioMAP Diversity Plus: 3C Assay (AID 2283023); conditions: primary human endothelial cells (HUVEC);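 also: cells read 24 h after compound dosing; fitted both ways against DMSO so a hit may be signal rise or drop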
# Method in brief: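 Cells were dosed with chemical, cultured 24 h, fixed with 10% TCA, stained with 0.1% SRB and read at 560 nm. Human umbilical vein endothelium was used; DMSO served as negative control and baseline.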
# [5] = read-out: Matrix Metallopeptidase 1 (MMP1), MMP1 (gene 4312); assay: BSK_BE3C_MMP1: BioMAP Diversity Plus: BE3C Assay for Matrix Metallopeptidase 1 (MMP1) Biomarker Activity (AID 2283024); conditions: primary human bronchial epithelial cells; actives raise or lower the signal
# Method in brief: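 Dose cells, wait 24 h, run MMP1 ELISA; cells are human bronchial epithelial primaries. Both increases and decreases relative to DMSO counted.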
# [6] = read-out: Pselectin, SELP (gene 6403); assay: BSK_4H_Pselectin: BioMAP Diversity Plus: 4H Assay for Pselectin Biomarker Activity (AID 2283026); conditions: primary human endothelial cells (HUVEC); actives raise or lower the signal
# Method in brief: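 Human vascular endothelium from umbilical vein; P-selectin measured by ELISA at 24 h post-dose, with cytotoxicity checked by sulforhodamine B total-protein staining in parallel cultures (0.1% SRB after 10% TCA fixation, read at 560 nm).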
# [7] = BSK_4H_SRB: Viability Assessment in the BioMAP Diversity Plus: 4H Assay (AID 2283027); conditions: primary human endothelial cells (HUVEC);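 also: cells exposed to compound for 24 h before staining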;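 as to AC50: curves fitted both ways versus DMSO so AC50 may be loss or gain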
# Method in brief: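 Absorbance at 560 nm of SRB-stained total protein served as the viability read-out in confluent primary human umbilical vein endothelium 24 h after chemical treatment. Curves were fitted bidirectionally against DMSO as negative control.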
# [8] = BSK_BE3C_SRB: Viability Assessment in the BioMAP Diversity Plus: BE3C Assay (AID 2283028); conditions: primary human bronchial epithelial cells;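 also: measured 24 h after chemical dosing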;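 as to AC50: fitted both ways so AC50 may mark signal gain or loss versus DMSO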
# Method in brief: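 Overt cytotoxicity was assessed as total protein in confluent human primary bronchial epithelial cultures 24 h after chemical addition, using 0.1% sulforhodamine B staining read at 560 nm.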
# [9] = read-out: Thrombomodulin, THBD (gene 7056); assay: BSK_3C_Thrombomodulin: BioMAP Diversity Plus: 3C Assay for Thrombomodulin Biomarker Activity (AID 2283029); conditions: primary human endothelial cells (HUVEC); actives raise or lower the signal
# Method in brief: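 Thrombomodulin ELISA, human primary HUVEC, 24 h post-dose; data fitted in both directions relative to DMSO.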
# [10] = BSK_3C_Vis: BioMAP Diversity Plus: 3C Assay for Morphology Visualization (AID 2283025); conditions: primary human endothelial cells (HUVEC);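 also: fitted both ways so gain or loss versus DMSO counts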;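 as to AC50: light microscopy image of cell morphology used as background control; cells imaged 24 h after dosing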
# Method in brief: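 Endothelial cells from human umbilical vein were treated with test chemicals for 24 h and inspected by light microscopy for changes in cell conformation.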
# Chain of human Vitamin D Receptor (VDR), VDR (gene 7421) (P11473 whole entry, looked up, the tested form may be a part): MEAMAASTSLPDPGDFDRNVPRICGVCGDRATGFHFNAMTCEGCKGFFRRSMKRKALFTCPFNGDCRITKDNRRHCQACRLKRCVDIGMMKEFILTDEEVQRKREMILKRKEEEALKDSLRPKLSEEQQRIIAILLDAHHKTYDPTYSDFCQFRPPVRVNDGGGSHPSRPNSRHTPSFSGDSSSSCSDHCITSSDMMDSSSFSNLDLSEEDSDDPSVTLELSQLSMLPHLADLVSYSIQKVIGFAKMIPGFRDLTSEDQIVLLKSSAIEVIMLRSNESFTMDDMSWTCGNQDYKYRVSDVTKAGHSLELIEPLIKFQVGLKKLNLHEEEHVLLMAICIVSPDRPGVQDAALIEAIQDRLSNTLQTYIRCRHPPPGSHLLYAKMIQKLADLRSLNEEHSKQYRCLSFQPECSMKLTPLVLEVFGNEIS
SMILES,AC50 [1],outcome [1],outcome [2],outcome [3],outcome [4],AC50 [5],outcome [5],outcome [6],outcome [7],outcome [8],outcome [9],outcome [10],AC50 [4],AC50 [6],AC50 [7],AC50 [8],AC50 [9],AC50 [2],AC50 [10]
O=C(O)C(F)(F)C(F)(F)C(F)(F)C(F)(F)C(F)(F)C(F)(F)C(F)F,30 µM (active),inactive,inactive,inactive,inactive,12 µM (active),inactive,inactive,inactive,inactive,inactive,,,,,,,,
CC1=CC2C3C=CC(C3)C2C1C (configuration not stated),,inactive,inactive,inactive,inactive,,inactive,inactive,inactive,inactive,inactive,inactive,,,,,,,
O=C(Cl)C(F)(F)C(F)(F)C(F)(F)C(F)(F)C(F)(F)C(F)(F)C(F)(F)F,,inactive,inactive,inactive,inactive,6 µM (active) and 24 µM (active),inactive,inactive,inactive,inactive,inactive,,,,,,,,
O=C(Cl)C(F)(F)C(F)(F)C(F)(F)C(F)(F)C(F)(F)C(F)(F)F,27 µM (active),inactive,inactive,inactive,inactive,29.3 µM (active) and 30 µM (active),inactive,inactive,inactive,inactive,inactive,,,,,,,,
C[C@]12CC[C@H]3C(=CCc4cc(O)ccc43)[C@@H]1CCC2=O,,inactive,inactive,inactive,inactive,,inactive,inactive,inactive,inactive,inactive,inactive,,,,,,,
CCN(CCO)S(=O)(=O)C(F)(F)C(F)(F)C(F)(F)C(F)(F)C(F)(F)C(F)(F)C(F)(F)C(F)(F)F,13.7 µM (active),inactive,inactive,inactive,,4.15 µM (active),inactive,inactive,,,,,27.6 µM (active) and 17.8 µM (active),19.1 µM (active),45.8 µM (active) and 40.1 µM (active),44.5 µM (active) and 37.2 µM (active),12.6 µM (active) and 21.8 µM (active),,
Cc1cc(O)c(C(C)(C)C)cc1C(C)(C)C,2.73 µM (active),,,inactive,,9.45 µM (active),,,,,,,3.99 µM (active),5.32 µM (active),4.77 µM (active),5.9 µM (active),4.96 µM (active),11.5 µM (active),12.5 µM (active)
Cc1ccc(O)c(-n2nc3ccccc3n2)c1,,inactive,inactive,inactive,inactive,,inactive,inactive,inactive,inactive,inactive,inactive,,,,,,,
FC(F)(F)C(F)(F)C(F)(F)CC1CO1 (configuration not stated),,inactive,inactive,inactive,inactive,26.3 µM (active),inactive,inactive,inactive,inactive,inactive,,,,,,,,
O=C(O)C(F)(F)C(F)(F)C(F)(F)OC(F)(C(F)(F)F)C(F)(F)F,,inactive,inactive,inactive,inactive,37 µM (active),inactive,inactive,inactive,inactive,inactive,,,,,,,,
CCN(CC)c1ccc(C=O)cc1,,inactive,inactive,inactive,inactive,,inactive,inactive,inactive,inactive,inactive,inactive,,,,,,,
OCC(O)CC(F)(F)C(F)(F)C(F)(F)C(F)(F)C(F)(F)C(F)(F)C(F)(F)C(F)(F)F (configuration not stated),,inactive,inactive,inactive,inactive,,inactive,inactive,inactive,inactive,inactive,,,,,,,,
NC(O)(C(F)(F)F)C(F)(F)F,,inactive,inactive,inactive,inactive,,inactive,inactive,inactive,inactive,inactive,,,,,,,,
O=S(=O)(O)CCC(F)(F)C(F)(F)C(F)(F)C(F)(F)F,30 µM (active),inactive,inactive,inactive,inactive,,inactive,inactive,inactive,inactive,inactive,,,,,,,,
NCC(F)(F)C(F)(F)C(F)(F)C(F)(F)C(F)(F)C(F)(F)F,,inactive,inactive,inactive,inactive,,inactive,inactive,inactive,inactive,inactive,,,,,,,,
O=C(O)C(F)(F)C(F)(F)C(F)(F)OC(F)(F)F,,inactive,inactive,inactive,inactive,37.3 µM (active),inactive,inactive,inactive,inactive,inactive,,,,,,5.95 µM (active),,
